# Measured values reported in PubChem BioAssay (Tox21).
# Results filed as inconclusive are left out. Values without a mark were called inactive. Activity calls are given as the source filed them. Calls come from the whole dose curve; as a rule, active = well fitted curve in the direction sought with a large enough effect in the repeat runs; inconclusive = weak or mixed curves; inactive = no such curve, though single readings can be large; an effect the other way counts as inactive or inconclusive.
# Target: Nuclear receptor subfamily 1 group I member 3 (Homo sapiens) (UniProt Q14994)
# Sequence (Q14994 whole entry, looked up): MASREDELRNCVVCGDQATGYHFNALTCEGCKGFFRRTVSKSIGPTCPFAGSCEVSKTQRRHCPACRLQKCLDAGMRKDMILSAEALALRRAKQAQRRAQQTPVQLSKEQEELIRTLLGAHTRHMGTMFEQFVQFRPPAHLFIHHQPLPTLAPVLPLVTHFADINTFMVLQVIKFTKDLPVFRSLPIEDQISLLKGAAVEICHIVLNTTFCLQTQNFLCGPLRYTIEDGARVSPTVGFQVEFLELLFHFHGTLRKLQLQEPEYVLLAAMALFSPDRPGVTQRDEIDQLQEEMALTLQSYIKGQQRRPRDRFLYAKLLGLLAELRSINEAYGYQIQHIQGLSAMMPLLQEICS
# Assay: qHTS assay to identify small molecule antagonists of the constitutive androstane receptor (CAR) signaling pathway (AID 1224838); note: nearly all actives have a fitted effect of over 40% in size
# Settings: HepG2-CYP2B6-hCAR luciferase, CITCO-stimulated, 24 h; series mostly up to 92.4 µM; activity, negative = inhibition: at the top concentration
# In short: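 CITCO-stimulated (50 nM final) HepG2 cells stably transfected with hCAR and CYP2B6-2.2kb luciferase were exposed to compounds at 15 concentrations for 24 h at 37 C/5% CO2. A luciferase reagent was added and luminescence recorded after 30 min.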
# % is set by controls: 0 for no effect and ±100 for the full control effect; potency is the fitted concentration of half-maximal effect.
Compound,"activity, negative = inhibition",Potency
CSc1ccc2c(c1)C(N1CCN(C)CC1)Cc1ccccc1S2 (centres undefined),9.36% [at 42.5 µM],–
Cc1nc(-c2ccc3c(c2)CCN(CCC2CCC(NC(=O)/C=C/c4ccc(F)cc4)CC2)CC3)no1 (centres undefined),-3.62% [at 42.5 µM],–
Oc1ccc2c(c1)-c1ccccc1C2,213%,–
CCc1cc(Cc2cc(CC)c(N)c(CC)c2)cc(CC)c1N,-6.82%,–
CCC(CN)=C(c1ccccc1)c1ccccc1,83.2% [at 42.5 µM],–
CCCCN1C(=O)[C@@H]([C@H](O)C2CCCCC2)NC(=O)C12CCN(Cc1ccc(Oc3ccc(C(=O)O)cc3)cc1)CC2,-18.3%,–
O=C(Oc1ccccc1)c1ccccc1C(=O)Oc1ccccc1,21.3%,–
NC(=O)CC[C@@H]1NC(=O)[C@H](Cc2ccccc2)NC(=O)[C@H](Cc2ccc(O)cc2)NC(=O)CCSSC[C@@H](C(=O)N2CCC[C@H]2C(=O)N[C@@H](CCCN=C(N)N)C(=O)NCC(N)=O)NC(=O)[C@H](CC(N)=O)NC1=O,-12.3% [at 42.5 µM],–
COc1cccc(N)c1,64.6%,–
CCCC(=O)OC[C@@H](OC(=O)CCC)[C@@H](OC(=O)CCC)[C@H](Cn1c2nc(=O)[nH]c(=O)c-2nc2cc(C)c(C)cc21)OC(=O)CCC,–,29.8 µM (active)
CC1(C)CCC(C)(C)c2cc(C(=O)Nc3ccc(C(=O)O)cc3)ccc21,5.5%,–
O=C(Oc1cccc2cccnc12)c1ccccc1,–,0.001 µM (active)
Cc1cccc(S(=O)(=O)O)c1C,-4.77%,–
c1ccc(CSCc2ccccc2)cc1,20.6%,–
COC(=O)c1cc(Cl)ccc1OC,45.4% [at 42.5 µM],–
CCCCCCCC(=O)[O-].CCCCCCCC(=O)[O-].[Zn+2],13.2% [at 42.5 µM],–
O=C(c1ccc(F)cc1)C1CCN(CCn2c(=O)[nH]c3ccccc3c2=O)CC1,-2.11% [at 42.5 µM],–
CCCCCCCC[P+](CCCCCCCC)(CCCCCCCC)CCCCCCCC,–,10.8 µM (active)
CCCCCCCCCCCC[N+](C)(C)CCCCCCCCCCCC,–,27.3 µM (active)

# Target: Nuclear receptor subfamily 1 group I member 3 (Homo sapiens) (UniProt Q14994)
# Assay: qHTS assay to identify small molecule agonists of the constitutive androstane receptor (CAR) signaling pathway (AID 1224839); note: nearly all actives have a fitted effect of over 15% in size;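 for activation: HepG2 cells stably carrying human CAR and a CYP2B6 luciferase reporter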
# Settings: HepG2 hCAR CYP2B6-luciferase, agonist mode, 24 h; series mostly up to 92.4 µM; activation: at the top concentration
# In short: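 HepG2 cells stably expressing hCAR and a CYP2B6-2.2kb luciferase reporter were treated with compounds at 15 concentrations plus 0.75 uM PK11195 (final) for 24 h at 37 C; luminescence was read after ONE-Glo addition.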
Compound,activation,Potency
CSc1ccc2c(c1)C(N1CCN(C)CC1)Cc1ccccc1S2 (centres undefined),-5.95% [at 42.5 µM],–
Cc1nc(-c2ccc3c(c2)CCN(CCC2CCC(NC(=O)/C=C/c4ccc(F)cc4)CC2)CC3)no1 (centres undefined),-2.8% [at 42.5 µM],–
CCc1cc(Cc2cc(CC)c(N)c(CC)c2)cc(CC)c1N,–,4.86 µM (active)
CCC(CN)=C(c1ccccc1)c1ccccc1,3.53% [at 42.5 µM],–
CCCCN1C(=O)[C@@H]([C@H](O)C2CCCCC2)NC(=O)C12CCN(Cc1ccc(Oc3ccc(C(=O)O)cc3)cc1)CC2,-3.49%,–
COc1cccc(N)c1,11.2%,–
O=c1cccccc1O,-1.5%,–
CC(C)(C)C(=O)OCOC(=O)[C@@H]1N2C(=O)[C@@H](NC(=O)[C@H](N)c3ccccc3)[C@H]2SC1(C)C,-0.925% [at 42.5 µM],–
CCOC(=O)c1nc(C(Cl)(Cl)Cl)n(-c2ccc(Cl)cc2Cl)n1,-2.88%,–
CCCC(=O)OC[C@@H](OC(=O)CCC)[C@@H](OC(=O)CCC)[C@H](Cn1c2nc(=O)[nH]c(=O)c-2nc2cc(C)c(C)cc21)OC(=O)CCC,-22.4% [at 42.5 µM],–
Nc1ccc(N)c2ccccc12,-22.5%,–
CC1(C)CCC(C)(C)c2cc(C(=O)Nc3ccc(C(=O)O)cc3)ccc21,5.1%,–
Nc1cc(C(F)(F)F)ccc1S,13.2% [at 42.5 µM],–
O=C(Oc1cccc2cccnc12)c1ccccc1,-14.1% [at 42.5 µM],–
COC(=O)c1cc(Cl)ccc1OC,0.572% [at 42.5 µM],–
CC[C@@]1(O)C(=O)OCc2c1cc1n(c2=O)Cc2c-1nc1ccccc1c2/C=N/OC(C)(C)C,-12.7% [at 42.5 µM],–
CCCCCCCC[P+](CCCCCCCC)(CCCCCCCC)CCCCCCCC,-24%,–
CCCCCCCCCCCC[N+](C)(C)CCCCCCCCCCCC,-21.7%,–
C[C@@H](NCCCc1cccc(C(F)(F)F)c1)c1cccc2ccccc12,-5.67% [at 42.5 µM],–
CC(C)CCCCCCCCCCCCCCC(=O)O,0.413%,–
